Results published in ChEMBL document CHEMBL4513149, “CO-ADD screening of MMV (CH) - MMV compounds” (2021).
Measured potencies and affinities stand elsewhere.

Tests used:
Staphylococcus aureus = conditions: Concentration 20 uM; ASSAY_TEST Inhibition of Bacterial Growth; detection method Absorption (OD600); MEDIA CAMHB; plate type 384well; NBS; CORNING #3640; time 18 hr
Escherichia coli = conditions: Concentration 20 uM; ASSAY_TEST Inhibition of Bacterial Growth; detection method Absorption (OD600); MEDIA CAMHB; plate type 384well; NBS; CORNING #3640; time 18 hr

Row | SMILES | Inhibition (Staphylococcus aureus) [%] | Inhibition (Escherichia coli) [%]
1 | O=C(C1CCN(c2nnnn2-c2ccccc2)CC1)N1CCc2ccccc2C1 | 18.44 | 5.61
2 | c1ccc(-c2cc(N3CCCCC3)c3ccccc3n2)nc1 | 9.48 | 7.94
3 | Cc1ccc(-c2cc(C(=O)Nc3cccnc3)c3cc(Br)ccc3n2)cc1 | 16.17 | 9.4
4 | Cc1cc(OCC(=O)Nc2ccc(C(C)C)cc2)n(C)c(=O)c1C#N | 7.07 | 14.16
5 | Cc1cccc(Cn2ccc(NC(=O)c3ccc4c(c3)OCO4)n2)c1 | 18.14 | 6.79
6 | Cc1ccc2oc(-c3cc(NC(=O)Cc4ccccc4)ccc3Cl)nc2c1 | 2.8 | 6.02
7 | C[C@]1(O)C[C@@H](c2nc(-c3ccc4ccc(-c5ccccc5)nc4c3)c3c(N)nccn32)C1 [LINSITINIB] | 13.39 | 6.95
8 | O=C(c1[nH]nc2c1CCCC2)N1CCN(Cc2ccc3c(c2)OCO3)CC1 | 14.51 | 7.99
9 | O=C(NC1CCCCC1)N1CCN(Cc2ccc3c(c2)OCO3)CC1 | 15.03 | 4.44
10 | Nc1nccc2ccc(Oc3ccncc3)cc12 | 12.81 | 7.44
